This is a sample that favours compounds with a hit; in the whole collection about 1.2% have one here.
TRPV1 PAM: human TRPV1 potentiation | TRPV1-expressing cells, Fluo-8 calcium influx, capsaicin EC20 potentiation | potentiation, % at 8.33 µM | 0.02% of 320,000 active | AID 540277; in the data active = potentiation above about 80%; inconclusive = between about 30% and that limit
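Fluo-8 calcium influx in TRPV1-expressing cells, kinetic read (ex 480/em 520 nm). Compound added and read 3 min for agonist activity, followed by capsaicin at EC20 final and 2 min further read for enhancement.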
KCNH2 WT inh: KCNH2 (human, wildtype) channel inhibition | activity change, % at 1.84 µM | 0.37% of 340,000 active | AID 720551 | U2OS, BacMam KCNH2, thallium flux FluxOr; hits give low values | Q12809;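 active = maximum activity change below -70%; inconclusive = maximum activity change between -70% and -50%; inactive = maximum activity change above -50%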
Target sequence (Q12809 whole entry, looked up): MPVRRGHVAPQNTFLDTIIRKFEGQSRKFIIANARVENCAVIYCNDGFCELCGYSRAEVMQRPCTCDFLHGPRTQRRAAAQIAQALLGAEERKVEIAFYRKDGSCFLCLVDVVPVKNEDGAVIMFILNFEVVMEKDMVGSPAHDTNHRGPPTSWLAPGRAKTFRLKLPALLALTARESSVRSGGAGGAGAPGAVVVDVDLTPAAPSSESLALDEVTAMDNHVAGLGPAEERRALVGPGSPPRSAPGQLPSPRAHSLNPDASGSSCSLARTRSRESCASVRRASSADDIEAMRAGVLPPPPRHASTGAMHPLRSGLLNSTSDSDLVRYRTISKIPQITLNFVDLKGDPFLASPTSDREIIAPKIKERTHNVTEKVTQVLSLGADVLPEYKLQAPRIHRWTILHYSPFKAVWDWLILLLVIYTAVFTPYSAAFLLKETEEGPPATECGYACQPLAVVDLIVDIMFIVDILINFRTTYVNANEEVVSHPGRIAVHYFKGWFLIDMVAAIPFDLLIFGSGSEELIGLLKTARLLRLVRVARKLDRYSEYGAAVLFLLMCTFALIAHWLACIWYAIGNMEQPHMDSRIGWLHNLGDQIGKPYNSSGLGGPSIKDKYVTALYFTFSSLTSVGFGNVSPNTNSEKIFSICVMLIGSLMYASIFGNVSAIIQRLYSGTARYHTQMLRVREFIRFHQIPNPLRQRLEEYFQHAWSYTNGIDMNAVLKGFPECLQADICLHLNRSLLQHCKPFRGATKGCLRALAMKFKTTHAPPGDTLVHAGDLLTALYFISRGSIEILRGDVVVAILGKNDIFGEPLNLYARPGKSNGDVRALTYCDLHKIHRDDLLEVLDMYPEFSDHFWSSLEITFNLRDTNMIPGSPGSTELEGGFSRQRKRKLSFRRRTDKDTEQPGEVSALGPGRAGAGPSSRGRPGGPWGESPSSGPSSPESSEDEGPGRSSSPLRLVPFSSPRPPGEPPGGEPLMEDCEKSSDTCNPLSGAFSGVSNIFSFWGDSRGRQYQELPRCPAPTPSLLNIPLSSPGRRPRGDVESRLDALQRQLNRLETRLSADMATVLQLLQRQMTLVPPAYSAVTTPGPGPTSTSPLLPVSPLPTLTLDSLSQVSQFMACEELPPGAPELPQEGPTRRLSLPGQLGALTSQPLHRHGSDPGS
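U2OS cells were transduced with wild-type KCNH2 virus (2.03 x 10^8 / mL) for 4 h at room temperature, then cultured overnight at 37 C. Thallium flux was read with FluxOr dye. Rate constants were normalized to DMSO controls.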
TRPV1 agonist: human TRPV1 agonism | Q8NER1 | TRPV1-expressing cells, Fluo-8 calcium influx, agonist mode | activation, % at 8.33 µM | 0.19% of 320,000 active | AID 540275; in the data active = activation above about 80%; inconclusive = between about 30% and that limit
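TRPV1-expressing cells were cultured overnight at 35.5C and loaded with Fluo-8 calcium dye for 40 to 90 min at room temperature. After a 10 s baseline, compound was added and calcium influx was read kinetically for 3 min (ex 480/em 520 nm).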
KCNH2 3.1 block: KCNH2 3.1 (human) potassium channel inhibition | 0.95% of 340,000 active | AID 720553 | activity change, % (tested at about 1.8 µM) | U2OS KCNH2 3.1, thallium flux FluxOr; hits give low values;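 active = maximum activity change below -70%; inconclusive = maximum activity change from -70% to -50%; inactive = maximum activity change above -50%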;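 note: thallium influx rate constant from kinetic fluorescence after stimulation buffer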
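Steps: virus added to U2OS suspension (4 h, RT, dark); medium with 10% FBS added, cells plated, 37 C overnight; FluxOr/Red40 loading buffer 45 min RT; stimulation buffer, 2 min kinetic read; rate constant normalized.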
Each line names hits and unclear results; the compound was inactive in the other large screens.

CCOC(=O)c1nc(C)sc1-c1ccnn1S(=O)(=O)c1cccc(Cl)c1	KCNH2 WT inh -135.0
O=C(Cn1nnc(-c2ccc(OCc3ccccc3F)cc2)n1)N1CCOCC1	KCNH2 3.1 block -89.6
Cc1cc(Cn2nc(C(=O)NCc3cccc(C(F)(F)F)c3)cc2-c2ccccc2)on1	KCNH2 3.1 block -82.9
Cc1ccn2c(C(C)O)nnc2c1 (stereo not drawn)	none (no result: TRPV1 PAM, TRPV1 agonist)
Cc1cc(N2CCN(S(=O)(=O)c3ccc(Cl)c(Cl)c3)CC2)c2ccccc2n1	KCNH2 WT inh inconclusive, KCNH2 3.1 block -113.2
O=C(CN1CCCc2ccccc21)NC(=O)NCc1ccccc1	none
COc1ccccc1CN1CCCC(C(=O)N(C)Cc2ccccc2)C1 (stereo not drawn)	none (no result: TRPV1 PAM, TRPV1 agonist)
O=C(CN1C(=O)/C(=C2/SC(=S)N(CCS(=O)(=O)O)C2=O)c2ccccc21)Nc1cccc(Br)c1	none (no result: TRPV1 PAM, TRPV1 agonist)
O=C(N/N=C/c1cccc([N+](=O)[O-])c1)c1cnccn1	none
COc1ccccc1C(CCN(Cc1cccs1)C(C)=O)c1ccco1 (stereo not drawn)	KCNH2 3.1 block -74
CCOc1ccccc1N(CC(=O)Nc1cccnc1)S(C)(=O)=O	KCNH2 3.1 block -85.9
COc1ccc(-c2nc(CS(=O)(=O)CC(=O)NC3CCCCCC3)c(C)o2)cc1	KCNH2 WT inh -102
COc1cccc(CC2(CO)CCCN(C/C=C/c3ccccc3OC)C2)c1 (stereo not drawn)	KCNH2 WT inh -70.9, KCNH2 3.1 block -86.2
CC(C)(C)c1ccc(C(=O)N/N=C/c2ccccn2)cc1	TRPV1 agonist 83
COc1ccc(CNC(=O)COC(=O)/C=C/c2cccc(Br)c2)cc1OC	TRPV1 PAM inconclusive, TRPV1 agonist 86.6
O=C(N/N=C/c1ccccn1)c1cccc([N+](=O)[O-])c1	TRPV1 PAM inconclusive
Cc1ccc(C(C)NC(=S)NCc2ccc(F)cc2)cc1C (stereo not drawn)	TRPV1 agonist 80
Cc1ccc(C)c(C(=O)CCC(=O)Nc2ccc(N3CCN(C)CC3)cc2C)c1	KCNH2 3.1 block -121.8 (no result: TRPV1 PAM, TRPV1 agonist)
Cc1nc(CNS(=O)(=O)c2cc(F)ccc2F)cs1	KCNH2 3.1 block -180.8
OC1(c2ccc(Cl)cc2)CCN(Cc2cn[nH]c2-c2ccccc2)CC1	KCNH2 WT inh inconclusive, KCNH2 3.1 block -86.5
Cc1c(OC(C)C(=O)NCc2ccccn2)ccc2c3c(c(=O)oc12)CCC3 (stereo not drawn)	none
CC(C)(C)c1ccc(/C=C/C(=O)N2CCc3ccccc3C2)cc1	TRPV1 agonist inconclusive
O=C(CCl)N1CCN2C(=O)c3ccccc3C12c1ccc(Cl)cc1 (stereo not drawn)	none
NS(=O)(=O)c1ccc(NC(=O)c2ccc3c(c2)CCCC3)cc1	TRPV1 agonist 92
OCC1(CCOc2ccccc2)CCN(Cc2cn[nH]c2-c2ccc(F)cc2)CC1	KCNH2 WT inh inconclusive, KCNH2 3.1 block -104.2
O=C(CSc1ccc(F)cc1)NC(=O)c1ccccc1	none (no result: TRPV1 PAM, TRPV1 agonist)
Cc1ccc(NC(=O)c2nc[nH]c2C(=O)N2CCC(C)CC2)cc1	KCNH2 3.1 block -134
CCOC(=O)c1ccccc1NC(=O)COC(=O)C1CCCC1	KCNH2 WT inh -103.7
C=CCN1C(c2ccccc2)=CS/C1=C(\C#N)c1nnc2n1CCCCC2	none
CC(C)N1CCN(c2ccncc2S(=O)(=O)N2CCN(C)CC2)CC1	none (no result: TRPV1 PAM, TRPV1 agonist)
Cc1ccc(S(=O)(=O)Nc2cccc(C(=O)NC3CCN(Cc4ccccc4)CC3)c2)cc1F	KCNH2 3.1 block -80.4
CSc1ccc2c(c1)C(N1CCN(C)CC1)Cc1ccc(F)cc1S2 (stereo not drawn)	KCNH2 WT inh inconclusive, KCNH2 3.1 block -94.1 (no result: TRPV1 PAM, TRPV1 agonist)
Cc1nc(CNS(=O)(=O)c2cccc(F)c2)cs1	none
OCCCCNCc1ccc(OCc2ccc(Cl)cc2Cl)cc1	none
COc1ccc(NC2CCCN(C(=O)CSc3ccccc3)C2)cc1 (stereo not drawn)	TRPV1 agonist inconclusive
CC1(C)Oc2ccc3ccc(=O)oc3c2C(N2CCCCC2)C1O (stereo not drawn)	none
C[C@@H]1CN([C@H](C)CO)C(=O)c2cc(Br)cnc2O[C@H]1CN(C)C(=O)Cc1ccccc1	none (no result: TRPV1 PAM, TRPV1 agonist)
CCc1cc(-c2onc(C)c2-c2cscn2)c(O)cc1OC	KCNH2 3.1 block -89.5
C=CCNCCCCOc1ccc(OCc2ccccc2)cc1	KCNH2 3.1 block inconclusive (no result: KCNH2 WT inh)
Cc1ccc(/C=C/C(=O)NCCCN2CCN(CCCNC(=O)/C=C/c3ccc(C)o3)CC2)o1	KCNH2 3.1 block -76
CN(C)c1ccc(C(=O)NNC(=O)c2ccc(Cl)cc2)cc1	none
O=C(c1ccc(Cl)cc1)N1CCN(S(=O)(=O)/C=C/c2ccccc2)CC1	none
CN(/N=C/c1cc([N+](=O)[O-])ccc1O)c1ccccc1	none
C[C@@H]1CN([C@H](C)CO)C(=O)CCCn2nncc2CO[C@@H]1CN(C)S(=O)(=O)c1ccc2c(c1)OCCCO2	none (no result: TRPV1 PAM, TRPV1 agonist)
O=C(NCc1ccccc1CN1CCCC1)c1ccc(S(=O)(=O)Nc2ccccc2)cc1	none (no result: TRPV1 PAM, TRPV1 agonist)
C[C@@H]1CN([C@@H](C)CO)S(=O)(=O)c2ccc(Br)cc2O[C@@H]1CN(C)C(=O)C1CC1	none (no result: TRPV1 PAM, TRPV1 agonist)
COc1ccc(N2CCN(CCCNC(=O)CCC(=O)N3CCOc4ccc(Cl)cc43)CC2)cc1	KCNH2 3.1 block -80
CCN(CC)c1ccc(S(=O)(=O)N2CCOCC2)cc1NC(=O)CSc1nncn1C	none
COCCCN(C(=O)c1ccco1)c1nc(-c2ccc(OC)cc2)cs1	none
C=CCn1c(SCC(=O)N(CC)c2c(N)n(Cc3ccccc3)c(=O)[nH]c2=O)nnc1-c1ccccc1OC	none (no result: TRPV1 PAM, TRPV1 agonist)
CC[C@@H]1CC=C[C@H]2[C@H]1C(=O)N(Cc1ccccc1)[C@H]2c1ccoc1	none
CCOC(=O)C1CCCN(CC(O)COC(c2ccccc2)c2ccccc2)C1 (stereo not drawn)	KCNH2 WT inh -77, KCNH2 3.1 block -96
Cc1ccc(NC(=O)CN2CCOCC2)c(Br)c1	none
O=C(COC(=O)c1ccc(-n2cnnn2)cc1)c1ccc(Br)cc1	KCNH2 WT inh inconclusive, KCNH2 3.1 block -83.2
CCOC(=O)C1(CCOc2ccccc2)CCN(Cc2cc(OC)c(O)c(OC)c2)CC1	KCNH2 3.1 block -77.0
COc1cccc(CCNC(=O)CCc2nnc(-c3cc(C)oc3C)o2)c1	TRPV1 PAM 101
CN1CCN(c2ccc(C(=O)c3ccc(Br)cc3)cc2[N+](=O)[O-])CC1	KCNH2 3.1 block -81.3
Cc1cc(C)n2nc(SCc3ccccc3F)nc2n1	none
CO/N=C/c1ccc(N2CCN(C(=O)c3cccc(C(F)(F)F)c3)CC2)c([N+](=O)[O-])c1	KCNH2 WT inh -243
CCOc1ccc2nc(NC(=O)CSc3nc4ccccc4c(=O)n3Cc3ccco3)sc2c1	KCNH2 WT inh inconclusive, KCNH2 3.1 block -97
COc1ccc(OC)c(CN2CCN(CC(=O)Nc3ccccc3C(=O)NC3CC3)CC2)c1	KCNH2 WT inh -79, KCNH2 3.1 block -70
O=C(NNC(=O)c1ccccc1O)c1ccc(Br)cc1	none
CC(C)(C)CN1CCC(n2nccc2NC(=O)c2ccccc2Cl)CC1	none

Screening results: PubChem BioAssay, National Center for Advancing Translational Sciences (NCATS)
